Inconclusive results are not listed. Where a call stands in place of a potency, no number is given. Active and inactive are the calls of the source. The call rests on the fitted dose curve; in most records, active means well fitted cell-killing curve with a large enough effect; inconclusive means small, poorly fitted or top-dose-only effect, or effect the other way; inactive means no such curve, though single readings can be large or run the other way.
Potency means the concentration at half of the fitted maximal effect.

The assay in a line: Viability qHTS for spleen associated tyrosine kinase inhibitor (SYKi) naive MV4-11 cells (AID 1963823). Further: nearly all actives have a fitted effect of over 40% in size. The conditions noted are these: MV4-11 AML viability, CellTiter-Glo luminescence, 72 h; series mostly up to 45 µM. The method, boiled down:
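Viability of MV4-11 AML cells lacking prior SYK inhibitor exposure is scored by CellTiter-Glo luminescence following 72 hr compound incubation at 37 C, 5% CO2, seeded at 500 cells per well.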
On to `CC[C@H]1OC(=O)[C@H](C)[C@@H](O[C@H]2C[C@@](C)(OC)[C@@H](O)[C@H](C)O2)C(C)[C@@H](O[C@@H]2O[C@H](C)C[C@H](N(C)C)[C@H]2O)[C@](C)(O)C[C@@H](C)CN(C)[C@H](C)[C@@H](O)[C@]1(C)O` (some centres not stated), for which the Potency result was “inactive”.
Consider `C=C1/C(=C/C=C2\CCC[C@@]3(C)C2CCC3[C@H](C)/C=C/[C@@H](O)C2CC2)C[C@@H](O)C[C@@H]1O` (some centres not stated), for which the Potency result is “inactive”.
With `CCC(C)/C=C(C)/C=C/C1=CC2=C(Cl)C(=O)C(C)(OC(C)=O)C(=O)C2=CN1C(CC(=O)O)C(=O)O` (configuration not stated) the entry was “inactive”.
To `CC1C/C=C/C=C\CCCCC(O)C/C=C/C(=O)O1` (configuration not stated) belongs “inactive”.
To `Cc1occc1C(=O)n1ccnc1` belongs “inactive”.
As for `O=C(O)CCc1ccc(NCc2cccc3c2CCCN3CCOc2ccccc2)cc1F`, the Potency result is “inactive”.
To `COC1C(O)C(OC2CCC3(C)C(CCC45CCC6C7(COC(=O)C7)OC4(O)C6(C)CCC35)C2)OC(C)C1OC1OC(CO)C(OC2OC(CO)C(O)C(O)C2O)C(O)C1O` (configuration not stated) belongs 3.9 µM (active).
To `COc1ccccc1NC(=O)OCC1CCN(C(=O)OC(C)(C)C)CC1` belongs “inactive”; to `C=C1CCC[C@]2(C)C[C@]3(O)OC(=O)C(C)=C3C[C@@H]12`, “inactive”; to `CC(=O)OC[C@]12[C@H](OC(C)=O)[C@H](OC(=O)c3ccccc3)[C@@H]3[C@@H](OC(C)=O)[C@]1(OC3(C)C)[C@H](C)C[C@H](OC(C)=O)[C@@H]2OC(=O)c1ccccc1`, “inactive”.
Regarding `CC1(C)CC2C(O)C3=C(CC(C)(O)C2C1)C(=O)OC3` (configuration not stated), the Potency entry is “inactive”.
With `CN1CCC(c2c[nH]c3ccc(NC(=O)c4ccc(F)cc4)cc23)CC1` the entry was “inactive”.
